Screening results: PubChem BioAssay, National Center for Advancing Translational Sciences (NCATS)
PINK1 modulator: modulators of PINK1 expression. AID 624263. PINK1 immunofluorescence, high-content cytometry, 24 h. hit rate 0.2% among 410,000. Potency, µM (highest dose often 76.6 µM), without a hit: at the highest dose activation (PINK1 increase), most hits filed as activators; active = well fitted activation curve with a large enough effect; inconclusive = small, poorly fitted or top-dose-only effect; cell line not stated here; note: % of control where 0% means no effect; nearly all actives have a fitted effect of over 65% in size
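Measures PINK1 amount and localization on or inside mitochondria by immunofluorescence. Stable cells get compounds at 5 concentrations for 24 hours before fixation and staining; CCCP controls included.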
Epigenetic derep: epigenetic control regulation, reporter derepression; murine LDR cells, GFP reporter derepression, 30 h; Potency, µM (doses to about 53.9 µM), for the others: at the top dose GFP activation, actives largely listed as activators; hit rate 0.2% among 280,000; AID 1865; note: % of control where 0% means no effect; nearly all actives have a fitted effect of over 60% in size
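GFP-positive cell count by laser-scanning cytometry (objects 20–120 um) after 30 h, 37 C compound exposure of murine LDR cells; reporter is CMV-GFP integrated at a silenced locus, inducible by HDAC or DNMT inhibitors.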
A549 tox: counter-screen for Nrf2 inhibitors: cytotoxicity in A549 cells; A549 ARE-Fluc cells, CellTiter-Fluor viability, 18-24 h; hit rate 0.16% among 390,000; Potency, µM (top dose mostly 46 µM), for inactives: at the highest dose activity change, negative = cytotoxicity, actives largely listed as inhibitors; AID 504648; note: % is set by controls: 0 for no effect and ±100 for the full control effect
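Cytotoxicity counterscreen: CellTiter-Fluor fluorescence was measured in A549 ARE_Fluc cells after 18-24 h of compound exposure in a concentration series. The subsequent BugLite luminescent read reports ARE-luciferase activity.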
Nrf2 activator: activates Nrf2 signaling | AREc32 ARE-luciferase reporter (MCF7-derived line), luminescence, 24 h | Potency, µM (highest dose often 46.1 µM), inactives show at the highest dose activation, usual class: activators | hit rate 0.31% among 410,000 | AID 624171; note: % of control where 0% means no effect; nearly all actives have a fitted effect of over 65% in size
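Quantitative high-throughput format: AREc32 reporter cells, 1000 per well, received compound by pin transfer and were incubated 24 hr at 37 deg C, 5% CO2, before Steady-Glo luminescence detection.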
Nrf2 inh: Nrf2 pathway inhibition. A549 ARE-Fluc reporter, luciferase luminescence, 18-24 h. Potency, µM (doses to about 46 µM), inactives show top-dose activity change, negative = inhibition, usual class: inhibitors. hit rate 2.1% among 360,000. AID 504444; note: % is set by controls: 0 for no effect and ±100 for the full control effect; nearly all actives have a fitted effect of over 60% in size
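Two sequential reads on A549 ARE_Fluc cells exposed to compound for 18-24 h: a CellTiter-Fluor fluorescence read for viability, then a luciferase luminescence read for Nrf2/ARE activity.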
Numbers without * were called inactive; [ ] = dose if it differs, or a comment. This is a sample that favours compounds with a hit; in the whole collection about 2.4% have one here. Unless noted, calls come from the whole dose curve; as a rule, active = well fitted curve in the direction sought with a large enough effect; inconclusive = small, poorly fitted or top-dose-only effect, or another doubt; inactive = no such curve, though single readings can be large; an effect the other way counts as inactive or inconclusive. Potency is the fitted concentration of half-maximal effect.

What do the screens show for `COc1ccc(C(=O)N(Cc2ccco2)Cc2ccco2)c(O)c1`?
A549 tox: 7%; Nrf2 inh: 12%

Results for CCn1c(/C=C/c2ccccc2C)nc2ccccc2c1=O ?
PINK1 modulator: 3%; Epigenetic derep: -1%; A549 tox: 6%; Nrf2 activator: 27%; Nrf2 inh: 5%

How did CCOC(=O)c1ccc(OCC2c3cc(OC)c(OC)cc3CCN2C(=O)Cc2ccc(OC)c(OC)c2)cc1 (stereo unspecified) do in these assays?
PINK1 modulator: -2%; Epigenetic derep: 2%; A549 tox: -2%; Nrf2 activator: 5%

What do the screens show for `Cc1noc(/C=C/Nc2ccc(F)cc2F)c1[N+](=O)[O-]`?
PINK1 modulator: -2%; Epigenetic derep: inconclusive; A549 tox: -21%; Nrf2 activator: 2.8µM*; Nrf2 inh: 5%

What do the screens show for `COc1ccc(Cc2nc3ccc(C(=O)NCc4cc(C)no4)cc3o2)cc1`?
PINK1 modulator: 0%; A549 tox: 1%; Nrf2 activator: 3%; Nrf2 inh: inconclusive

Results for Cc1ccn2c(Nc3ccc(F)cc3)c(-c3ccccn3)nc2c1 ?
PINK1 modulator: -2%; Epigenetic derep: 0%; A549 tox: inconclusive; Nrf2 activator: 1%; Nrf2 inh: 16µM*

How did O=C(NCC1CCCO1)c1ccccc1 (stereo unspecified) do in these assays?
PINK1 modulator: -2%; Epigenetic derep: -1%; A549 tox: -7%; Nrf2 activator: -1%; Nrf2 inh: -8%

How did N=c1c2c(ncn1-c1ccccc1)Oc1ccc3ccccc3c1C2c1ccc2c(c1)OCO2 (stereo unspecified) do in these assays?
A549 tox: 15µM*; Nrf2 inh: 21µM*

How did CC(C)(C)c1cccc(S(=O)(=O)N2CCN(c3nc(-c4cccs4)nc4ccccc34)CC2)c1 do in these assays?
PINK1 modulator: 0%; A549 tox: 3%; Nrf2 inh: -2%

How did CCCC(=O)C1=C(O)C(c2cccc(Oc3ccccc3)c2)CCC1=O (stereo unspecified) do in these assays?
PINK1 modulator: 0%; Epigenetic derep: -2%; A549 tox: inconclusive; Nrf2 activator: 0%; Nrf2 inh: 18µM*

Results for O=C(OCc1c(-c2ccccc2)ncc2ccccc12)c1cccs1 ?
PINK1 modulator: 0%; A549 tox: inconclusive; Nrf2 activator: inconclusive; Nrf2 inh: 16µM*

How did Cc1ccc(-c2ccc(=O)n(CC(=O)Nc3ccc(C(C)C)cc3)n2)cc1 do in these assays?
PINK1 modulator: 1%; Epigenetic derep: 5%; A549 tox: 0%; Nrf2 activator: 5%; Nrf2 inh: 0%

What do the screens show for `Nc1cc(=O)[nH]c(SCC(=O)Nc2cc(S(=O)(=O)N3CCCCCC3)ccc2Cl)n1`?
PINK1 modulator: 8%; A549 tox: 2%; Nrf2 activator: 2%; Nrf2 inh: 0%

Results for COc1cccc(CNC(=O)c2c(OC)cc(=O)n3c2CCN(C(=O)c2csc(C)n2)CC3)c1 ?
PINK1 modulator: 3%

How did Cc1cccc(NS(=O)(=O)c2ccc3c(c2)CCN3C(=O)C2CCC2)c1 do in these assays?
PINK1 modulator: 2%; Epigenetic derep: -1%; A549 tox: -17%; Nrf2 activator: -1%; Nrf2 inh: 15µM*

What do the screens show for `CCN(CC)c1ccc(/C=C2/SC(=O)N(C(C)C)C2=O)o1`?
PINK1 modulator: 10%; Epigenetic derep: 11µM*; A549 tox: -30%; Nrf2 activator: inconclusive; Nrf2 inh: inconclusive

What do the screens show for `O=C(CSc1nnc2scc(-c3ccccc3)n12)Nc1nsc(-c2ccccc2)n1`?
PINK1 modulator: 0%[38.3 µM]; Epigenetic derep: 3%; A549 tox: -25%; Nrf2 activator: 4%; Nrf2 inh: 16µM*

How did CCc1nn2c(=O)cc(COC(=O)c3ccccc3NC(=O)c3cccs3)nc2s1 do in these assays?
PINK1 modulator: -1%; Epigenetic derep: -4%; A549 tox: -6%; Nrf2 activator: 0%

How did O=C(CNC(=O)C1CCCCC1)OC(C(=O)Nc1cc(C(F)(F)F)ccc1Cl)c1ccccc1 (stereo unspecified) do in these assays?
A549 tox: 4%; Nrf2 inh: -11%

Results for COc1ccc(C)cc1NC(=O)C(CCSC)NS(=O)(=O)c1ccc2c(c1)oc(=O)n2C (stereo unspecified) ?
PINK1 modulator: 5%; Epigenetic derep: -1%; A549 tox: 0%; Nrf2 activator: 0%

How did Cc1cc(C)c2c(NC(=O)c3ccccc3Cl)c(C(=O)NCc3ccc(Cl)cc3)sc2n1 do in these assays?
PINK1 modulator: 5%; Epigenetic derep: 0%; A549 tox: -22%; Nrf2 activator: 0%; Nrf2 inh: inconclusive

How did CNc1nc(N/N=C/c2cc([N+](=O)[O-])ccc2F)nc(Nc2ccccc2)n1 do in these assays?
PINK1 modulator: -2%; A549 tox: 0%; Nrf2 activator: 5%; Nrf2 inh: 7%

How did Cc1ccc(CNc2cc(-c3nn4c(C)nnc4s3)ccc2C)s1 do in these assays?
PINK1 modulator: -7%[38.3 µM]; Epigenetic derep: 0%; A549 tox: -13%; Nrf2 activator: 7%; Nrf2 inh: 16µM*

How did COC(=O)c1c(OCc2ccccc2)cc(=O)n2c1CCN(Cc1cccc(C)n1)CC2 do in these assays?
PINK1 modulator: 2%

Results for CN(C(=O)c1cccc(NC(=O)Cc2cccc([N+](=O)[O-])c2)c1)C1CCCC1 ?
PINK1 modulator: 2%; A549 tox: -2%; Nrf2 activator: 6%; Nrf2 inh: 10µM*

Results for CC1CCN(C(=O)c2cc(-c3ccco3)on2)CC1 ?
PINK1 modulator: 3%; A549 tox: -2%; Nrf2 activator: 14µM*; Nrf2 inh: inconclusive

What do the screens show for `O=S(=O)(Nc1ccc(Cc2ccncc2)cc1)c1ccc(Br)cc1`?
PINK1 modulator: 6%[38.3 µM]; Epigenetic derep: -1%; A549 tox: -13%; Nrf2 activator: 3%; Nrf2 inh: inconclusive

How did COC(=O)c1c[nH]c2c1-c1cc(C(=O)OCc3ccccc3)n(S(=O)(=O)c3ccc(C)cc3)c1C(=O)C2=O do in these assays?
PINK1 modulator: -6%; A549 tox: 4.1µM*; Nrf2 activator: -2%; Nrf2 inh: 4.1µM*

What do the screens show for `CCOCCCNC(=O)c1ccc(-n2c(-c3ccccc3)cc3c2CCCCC3)cc1`?
PINK1 modulator: 0%; Epigenetic derep: -1%; A549 tox: -2%; Nrf2 activator: inconclusive; Nrf2 inh: 18µM*

Results for C=CCC[C@H](Cc1ccc(F)cc1)C(=O)OC[C@@H](Cc1c[nH]c2ccccc12)NC(=O)[C@H](CC=C)CC(=O)N(CCO)Cc1ccccc1 ?
PINK1 modulator: 2%; A549 tox: inconclusive; Nrf2 activator: -2%; Nrf2 inh: 21µM*

What do the screens show for `CCC(C(=O)NCc1ccc(OC)c(OC)c1)n1nc(C)c2c(C)n(-c3ccc(C)cc3)nc2c1=O` (stereo unspecified)?
PINK1 modulator: 1%; Epigenetic derep: 6%; A549 tox: -19%; Nrf2 activator: 0%; Nrf2 inh: 26µM*
